Results published in PMC12136788.
Substitutions are numbered along the chain they refer to. In all, about 24,000 sequences were measured (“enrichment r”: median about 0.99, highest 2% from about 3.7 on). This is one part of a sample in which the highest values are shown more often than they occur.

T1: UNK ZnF1-3 (human, UniProt Q9C0B0 31-174)
T1 sequence: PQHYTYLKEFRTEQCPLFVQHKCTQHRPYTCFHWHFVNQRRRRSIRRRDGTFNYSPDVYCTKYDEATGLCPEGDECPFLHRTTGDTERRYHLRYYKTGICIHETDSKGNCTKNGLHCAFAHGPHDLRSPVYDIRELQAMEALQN

B1: chr1:241675328:241675329:-_ENSG00000091483_ENST00000366560|hu_mus|FALSE|FALSE (ssRNA)
RNA: GGGAGUUCUACAGUCCGACGAUCGCUUUUGUUAACAUGAUCAUUGGGGUGCACAGGCUUCUUGCUGCCAAGUUCACCUCCUAACAUUUCAAUUGCUCUGUUGCUAAUGACUUCAUUUACAUUCAUGUUUGUCUGGGUUCCUGACAACAGAGGAUUGAGCAUCA
B2: chr17:45747064:45747065:+_ENSG00000108424_ENST00000290158|hu_hu|hu_hu_hu_mus_True|38_108 (ssRNA)
RNA: GGGAGUUCUACAGUCCGACGAUCGCCUACAGUCCAUGCUGUUGUGUCUCGAACAACUACACUGGGGUCUUUCAUUAGUUCUAUUAGGGUGGGCAUAGCCUGUAUAACUAAUGGUUUCAGUUGAUUAGGCUCUGGUCCUUCCAACAACAGAGGAUUGAGCAUCA
B3: chr18:10010020:10010021:-_ENSMUSG00000047879_ENSMUST00000092096|mus_hu|FALSE|FALSE (ssRNA)
RNA: GGGAGUUCUACAGUCCGACGAUCCUCGGCAAACUGUGGGAAAGCCAUGUGCAAAAACUGCAGUAGAAUAAUAGGUGGAAUACUGGAAGAAGUUUUAUCCAUGGAAUCAAACAAAUCUCUAAGGGCUGCAGUAAUAUACUGCGCCAACAGAGGAUUGAGCAUCA
B4: chr7:149068622:149068623:-_ENSMUSG00000025139_ENSMUST00000001950|mus_hu|mus_mus_mus_hu_False|68_98 (ssRNA)
RNA: GGGAGUUCUACAGUCCGACGAUCGUGAGGCCUCUGAGUGAGGUUCCUGGUCUGUCCUGGGUUAGAGCUGCUGGUAACACGGAACAUACCAUCUAGAACGUUCCAGUCCCGCCUGACACCUUCAUUCCCAAUGGAGAAGAAAUCCAACAGAGGAUUGAGCAUCA
B5: chr7:141445308:141445309:+_ENSG00000106028_ENST00000265304|hu_hu|hu_hu_hu_mus_False|48_68 (ssRNA)
RNA: GGGAGUUCUACAGUCCGACGAUCUAUGAUUGUUGUUGCUUGCCGCCUCACAUUGUUUUUAUCCAUGUAUUCACCAUAGUCCACUUUCCCUUCCAAAAAUAUACGAGCCCCCUUUUUCACAUACUGAUAUGCCACAUCUCUGAGCAACAGAGGAUUGAGCAUCA
B6: 120768192_120770490_416_CDS_ENSMUSG00000043207_ENSMUST00000058754|mouse|control|control (ssRNA)
RNA: GGGAGUUCUACAGUCCGACGAUCGCUGAAGGUACUUUUAUCCAGUUGAUACAAUCGAGAUUUCUCAAACGUGUCCGAAUCCAUGAUCUGUUCUAACUCUGCUGGUACGCGAGUCGUCGUUUUGUAUAUCCUUCUCUGCCGCUGCAACAGAGGAUUGAGCAUCA
B7: chr1:60041781:60041782:+_ENSMUSG00000041040_ENSMUST00000036540|mus_hu|mus_mus_mus_hu_False|18_88 (ssRNA)
RNA: GGGAGUUCUACAGUCCGACGAUCAAGUUUACAAUAGUAAAGUAAAUCAAAUUUAGUCAAAUUUUCUUUUAUUUUCCUUCACAAAAGAAAAUCUUUAUAACCCAGUCCUAGUCUUGGCAGAGAAAGCAGCUAUAAAUUCUGACUCAACAGAGGAUUGAGCAUCA
B8: chr15:76909541:76909542:-_ENSMUSG00000033565_ENSMUST00000166610|perfect_dup|FALSE|FALSE (ssRNA)
RNA: GGGAGUUCUACAGUCCGACGAUCAACAUGAUCAAUAAUUUAUACACAUGGAGAGUAAUACAAAAAAAUAAGGAAUAAAAGCUAAAGAUCUAACUACUCCGACCUUCACAAUUCCAGCUACUUGAUAAUAAUAGGAGUAACCCACAACAGAGGAUUGAGCAUCA
B9: chr20:57570089:57570090:+_ENSG00000101158_ENST00000344018|hu_mus|FALSE|FALSE (ssRNA)
RNA: GGGAGUUCUACAGUCCGACGAUCACUCCCACACACACACAUACAACUCAACAUUACUCUUGGAAACUUAAAGUAACUGACCAUCUGGGUCAUAGGAAGGAAACUUACAUAAACCCUUCAUGAAGUGUCCCAGCUGCUAGAUUCCAACAGAGGAUUGAGCAUCA
B10: chr1:163117127:163117128:-_ENSG00000143248_ENST00000313961|hu_mus|hu_hu_hu_mus_False|18_78 (ssRNA)
RNA: GGGAGUUCUACAGUCCGACGAUCUGCUACAAAGGAUGUAACUCAACUCACAGGGCAUGAUUUCAUAGCCUGACCAGAUGACUACUUGAUUAGCUCCUUAUAAAAUUCAGAGCGCACAAAGCGAGGCAGAGAAUCCUUCUCCAUCAACAGAGGAUUGAGCAUCA
B11: chr1:163117127:163117128:-_ENSG00000143248_ENST00000313961|hu_mus|hu_hu_hu_mus_False|48_78 (ssRNA)
RNA: B10 RNA with G92A, A123G
B12: chr15:76909541:76909542:-_ENSMUSG00000033565_ENSMUST00000166610|perfect_dup|motif|central (ssRNA)
RNA: B8 RNA with U82G, A83G
B13: 168352429_168352549_4431_CDS_ENSG00000130396_ENST00000400822|human|control|control (ssRNA)
RNA: GGGAGUUCUACAGUCCGACGAUCAAUGUACUGCAAGUCUCUGCGCUCGAUCGUGCGGGGCUGCUGCUGAGGCUGCAGCUCCCGAAUGACUGUUUCCUGUGGCCGCUGGAGUGUGGAAGGCUUUUCGGGCUUCAUCUGCUGUGCCAACAGAGGAUUGAGCAUCA
B14: chr2:201681052:201681053:+_ENSG00000082153_ENST00000409600|hu_hu|FALSE|FALSE (ssRNA)
RNA: GGGAGUUCUACAGUCCGACGAUCUUUUACUUCAUCUUCAAAACCUUUCUCCAGGUAUUUGUAGCGCCUGAUUAACUUGUUAAAAACCUGAGCAAAUGCUUGCAUGGUCUCUAGAUCUUCUUGGGCUGCAAACACGCAGACAUCCAACAGAGGAUUGAGCAUCA
B15: 5253780_5253900_1103_CDS_ENSG00000029725_ENST00000262477|human|control|control (ssRNA)
RNA: GGGAGUUCUACAGUCCGACGAUCAACUUGUCGGAGCUGUUCUGAAGUUAGCACAAUCUCCAUUCGCUGCAUGUCUCUCAUCAGUAAACGCUGAGAUUCCAGAAACUGGUCAUUGGCCUUCUGCCACGUAUGUUUUAACUGGUUCAACAGAGGAUUGAGCAUCA
B16: chr22:32879901:32879902:+_ENSG00000100225_ENST00000397426|hu_mus|hu_hu_hu_mus_False|48_98 (ssRNA)
RNA: GGGAGUUCUACAGUCCGACGAUCCUCUUCCAUACUCGCAUUAUCUUGAAUUGACUCAGCUUCAACAUUUUGACUAGGCCCUUCCAUACUGUCGUCAGUCCAGGCAUCAAAUGGGGUGGCCUGUCCUUGGGAUGAAUCAGUCCCCAACAGAGGAUUGAGCAUCA
B17: chr17:56552419:56552420:-_ENSMUSG00000013236_ENSMUST00000086828|mus_mus|mus_mus_mus_hu_False|58_78 (ssRNA)
RNA: GGGAGUUCUACAGUCCGACGAUCAAAAAAUACACUAUUUAAAAAAAAUGAAAUGUCAGAAAAAGAAGUUACACUGACACUAUUAAAAGAAAGCUGGAUUCUGGUCCCAGCCCAGUGUCCCCAGGCUGCAGAGCGGGGAGGAGCCAACAGAGGAUUGAGCAUCA
B18: chr17:56552419:56552420:-_ENSMUSG00000013236_ENSMUST00000086828|mus_mus|mus_mus_mus_hu_False|78_88 (ssRNA)
RNA: B17 RNA with U48A, G49A, A50G, U53A, G54A, U55A, C56A, C77G, C79G, A81U
B19: chr17:56552419:56552420:-_ENSMUSG00000013236_ENSMUST00000086828|mus_mus|mus_mus_mus_hu_False|78_98 (ssRNA)
RNA: B17 RNA with U38A, U39A, C77G, C79G, A81U
B20: chr17:56552419:56552420:-_ENSMUSG00000013236_ENSMUST00000086828|mus_mus|mus_mus_mus_hu_False|1_78 (ssRNA)
RNA: B17 RNA with C77G, C79G, A81U, A138C, G139A, C143G
B21: 86747786_86748123_1683_CDS_ENSMUSG00000035671_ENSMUST00000039480|mouse|control|control (ssRNA)
RNA: GGGAGUUCUACAGUCCGACGAUCGUGCUGGUAGGCCAGCUUUCGCUUCUCUGGGGCUGAGUCUGGGAAAAGAGAGUGAGGCUCCUCCUCCAGGCGACAGGCCUCCAGCAGUGCCCUGCAGAGGCAGCCAAUGGGAUCCAGGGGCAACAGAGGAUUGAGCAUCA
B22: chr11:77336104:77336105:-_ENSG00000074201_ENST00000525064|hu_mus|hu_hu_hu_mus_False|68_98 (ssRNA)
RNA: GGGAGUUCUACAGUCCGACGAUCCUCACACAUUGCUGUGAACAUUGCCUCCAAUGCUGACUUAUCACUAGGCACAAAUCGAAAUUCAGAAAUGGGUUCAACAUCAUCAUUGUCUUCCUCAUCUUCAUCAGAGAGAGGUUCUUUCAACAGAGGAUUGAGCAUCA

Target: T1, UNK ZnF1-3
Assay: nsRBNS (natural sequence RNA bind-n-seq); RBNS binding buffer (assumed for nsRBNS): 25 mM Tris pH 7.5, 150 mM KCl, 3 mM MgCl2, 0.01% Triton X-100, 500 ug/ml BSA, 20 U/ml SUPERase-In, 4 C; UNK is unkempt and MSI1 is Musashi-1; names of the RNAs are library labels; protein concentration not given here; high values mean tight binding

Row | Binder | binding signal
1 | B1 | 0.274 enrichment R
2 | B2 | 0.577 enrichment R
3 | B3 | 1.59 enrichment R
4 | B4 | 0.742 enrichment R
5 | B5 | 0.799 enrichment R
6 | B6 | 0.656 enrichment R
7 | B7 | 0.9 enrichment R
8 | B8 | 6.42 enrichment R
9 | B9 | 1.41 enrichment R
10 | B10 | 0.919 enrichment R
11 | B11 | 1.08 enrichment R
12 | B12 | 8.91 enrichment R
13 | B13 | 0.667 enrichment R
14 | B14 | 0.452 enrichment R
15 | B15 | 0.594 enrichment R
16 | B16 | 0.919 enrichment R
17 | B17 | 8.52 enrichment R
18 | B18 | 12.6 enrichment R
19 | B19 | 8.48 enrichment R
20 | B20 | 3.68 enrichment R
21 | B21 | 0.778 enrichment R
22 | B22 | 0.885 enrichment R
